KB-V1 MDR tox: kills drug-selected multidrug resistant KB-V1 cells; hit rate 3.4% among 400,000; Potency, µM (highest dose often 46.1 µM), actives largely listed as cytotoxic; KB-V1 MDR cells viability, CellTiter-Glo, 72 h; further: nearly all actives have a fitted effect of over 60% in size
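Drug-selected KB-V1 cells, grown in DMEM lacking phenol red with 10% FBS, receive compound titrations; after three days at 37 degrees C, surviving cell ATP is quantified by CellTiter-Glo luminescence and responses normalized and curve-fitted.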
ATXN2 expr inh: reduces ATXN2 reporter expression in HEK-293 cells. HEK-293 ATXN2-luciferase reporter, luminescence, 24 h. Potency, µM (doses to about 57 µM), usual class: inhibitors. hit rate 0.72% among 360,000. AID 1745845; further: nearly all actives have a fitted effect of over 55% in size
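qHTS (up to 57 uM final) was run with 24 h compound exposure of reporter cells at 37 °C. Each well was multiplexed: SteadyGlo luminescence measured ATXN2-luciferase expression after a fluorogenic Gly-Phe-AFC viability readout (25 uM final).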
HT1080NT lethal: kills 2HG-producing HT-1080-NT fibrosarcoma cells. hit rate 1.6% among 360,000. Potency, µM (titrated, usually from 46.1 µM), actives largely listed as cytotoxic. AID 686970. HT-1080-NT fibrosarcoma viability, CellTiter-Glo ATP luminescence, 48 h;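 further: NT is the 2HG producing partner of a matched IDH1 knockdown line; nearly all actives have a fitted effect of over 55% in size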
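A 48-hour cytotoxicity screen used HT-1080-NT cells plated 2 hours before compound delivery. ATP-based CellTiter-Glo luminescence measured viability, normalized to DMSO and no-cell controls.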
S2 tox: cell viability loss in ATXN counter-screen | S2 cells (HEK-293 line with an ATXN2-luciferase reporter) viability, CellTiter-Fluor protease fluorescence, 24 h | Potency, µM (series often up to 56.7 µM), usual class: cytotoxic | hit rate 0.49% among 400,000 | AID 651635; further: nearly all actives have a fitted effect of over 40% in size
KB-3-1 tox: kills parental KB-3-1 adenocarcinoma cells; hit rate 1.4% among 400,000; AID 1347075; Potency, µM (titrated, usually from 46.1 µM), actives largely listed as cytotoxic; KB-3-1 viability, CellTiter-Glo ATP luminescence, 72 h; further: nearly all actives have a fitted effect of over 60% in size
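Parental KB-3-1 adenocarcinoma cells in phenol-red-free DMEM with 10% FBS were pin-treated with compounds at several concentrations, incubated 72 h at 37 °C, and viability read by CellTiter-Glo luminescence; concentration-effect curves were fitted after normalization.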
HT1080 IDH1KD tx: HT-1080 IDH1 knockdown cell toxicity (counter line). hit rate 2% among 360,000. Potency, µM (top dose mostly 46.1 µM), hits mostly cytotoxic. HT-1080 IDH1 knockdown viability, ATP luminescence, 48 h
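Knockdown cells (IDH1KD HT-1080) received compounds 2 h after plating at 750 cells/well and were kept 48 h at 37 °C in 5% FBS RPMI. A CellTiter-Glo luminescence read gave % activity for curve fitting.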
Numbers stand for hits; – = inactive; ? = inconclusive; · = no result given. An excerpt weighted towards active compounds, which were near 6.2% of everything screened. The call rests on the fitted dose curve; in most records, active means well fitted curve in the direction sought with a large enough effect; inconclusive means small, poorly fitted or top-dose-only effect, or another doubt; inactive means no such curve, though single readings can be large; an effect the other way counts as inactive or inconclusive.

SMILES | KB-V1 MDR tox | ATXN2 expr inh | HT1080NT lethal | S2 tox | KB-3-1 tox | HT1080 IDH1KD tx
C#CCOCCOCCOCCNc1nc(N2CCN(C(=O)CCCCCCCCCCNC(=O)Cn3cc(C[C@@H](C)O)nn3)CC2)nc(N2CCN(C(=O)CCCCCCCCCCNC(=O)[C@@H]([C@H](C)CC)n3cc(CCCCCN)nn3)CC2)n1 | – | 20µM | 18µM | · | 23µM | 23µM
COc1ccc2[nH]c(=O)c(CN(Cc3nnnn3Cc3ccco3)C3CCCCC3)cc2c1 | – | ? | – | – | ? | –
Cc1nn(-c2ccc([N+](=O)[O-])cc2)c2c1C(c1cccc(Br)c1)N1C(=N2)C(=O)Nc2ccccc21 (stereo not given) | ? | – | – | ? | – | –
CC1(C(=O)Nc2cccc(C(F)(F)F)c2)Cc2c(-c3cccc(C(N)=O)c3)ccnc2O1 (stereo not given) | – | ? | ? | ? | – | ?
COc1cc(/C=C2/C(=O)CNC2=O)ccc1O | – | – | – | – | – | –
Cc1cccc(NC(=O)c2nc(S(C)(=O)=O)ncc2Cl)c1 | – | ? | · | ? | – | ·
O=C(NCCc1ccccc1)C(c1cccs1)N(C(=O)c1csnn1)C1CC1 (stereo not given) | – | – | – | – | – | –
COc1cccc(-n2c(-c3ccco3)nc3c(cnn3-c3ccccc3C)c2=O)c1 | – | – | · | – | – | ·
CCOC(=O)Cc1csc(NC(=O)Nc2cccc(Cl)c2)n1 | 15µM | – | – | ? | – | ?
CNC(=O)C1CCN(Cc2cc3ccccc3n2Cc2cccc(C)c2)CC1 | – | ? | · | ? | – | ·
COc1ccc(/C=C2/Sc3ccc(C(=O)NCCN4CCCCCC4)cc3NC2=O)cc1 | ? | · | – | 28.2µM | – | –
CN(Cc1ccccc1)S(=O)(=O)c1ccc(NC(=O)C2CCCCC2C(=O)O)cc1 (stereo not given) | 21µM | – | – | – | – | –
CC1(C)Cc2c(sc(NC(=O)c3ccc(C(=O)c4ccccc4)cc3)c2C(N)=O)C(C)(C)N1 | ? | 25µM | 10µM | ? | ? | 9.2µM
COCCCNC(=O)CCCCn1c(=O)c2ccccc2n(CC(=O)Nc2ccc(C)cc2C)c1=O | – | – | · | – | – | ·
O=C(c1ccc(N2CCC(NCCCn3ncc4ccccc43)CC2)cc1)N1CCc2ccccc2C1 | · | · | · | – | · | ·
CNC(=O)c1cnc2sc(N3CCC(C)CC3)nn2c1=O | – | – | · | – | – | ·
CCCCn1c(NS(=O)(=O)c2ccccc2)c(S(=O)(=O)c2ccc(C)cc2)c2nc3ccccc3nc21 | ? | ? | – | – | 12µM | –
N=c1c2c(-c3ccccc3)c(-c3ccccc3)n(Cc3ccco3)c2ncn1CCCn1ccnc1 | 16µM | – | ? | ? | ? | ?
CCOC(=O)CCc1ccc(NC(=O)/C=C/c2ccc([N+](=O)[O-])o2)cc1 | ? | ? | 8.2µM | 8.4µM | ? | 2.9µM
CCOC(=O)C1CCCN(C(=S)Nc2ccc(C)cc2C)C1 (stereo not given) | 15µM | – | – | – | – | –
COc1ccccc1CN(C)C(=O)C(c1ccccc1)c1ccccc1 | 20.6µM | – | ? | – | ? | 16.4µM
CCc1ccc(-n2nc(C)c3c(C(=O)Nc4cccc(C(F)(F)F)c4)cc(C)nc32)cc1 | ? | ? | · | – | – | ·
Cc1cc(CCNC=O)c(C)c2c1sc1ccccc12 | 16µM | – | – | – | 16µM | –
Cc1ccc(Nc2ncccc2C(=O)O)cc1C | – | – | – | – | – | –
Cc1ccc(S(=O)(=O)c2cc3c(=O)n4ccccc4nc3n(Cc3ccco3)c2=N)cc1 | 8.2µM | – | ? | · | – | ?
O=S(=O)(c1ccc(NCCOc2ccccc2)nc1)N1CCCC1 | 21µM | – | – | – | – | –
O=C(CCc1nc2cccnc2n1-c1ccccc1)Nc1ccc(Cl)c(Cl)c1 | – | ? | · | ? | – | ·
COc1ccc(-c2nc3c(=O)n(C)c(=O)nc-3n(C)n2)cc1 | 4.6µM | · | · | · | 0.65µM | ·
CCCCCCCNC(=O)C1(CC2CC(c3ccc(Cl)cc3)=NO2)CCNCC1 (stereo not given) | – | 28µM | – | · | ? | –

Screening results deposited in PubChem by National Center for Advancing Translational Sciences (NCATS).
